From PubChem BioAssay (EPA / NIEHS) come the findings set out here.

Holding throughout (conditions): mRNA level, 48 h; actives raise or lower the signal
Read-out in test [1]: Early growth response protein 1 (EGR1) transcription factor, EGR1 (gene 1958)
The test can be described thus: LTEA_HepaRG_EGR1: Life Technologies and Expression Analysis (LTEA) Assay for Early growth response protein 1 (EGR1) transcription factor using HepaRG (AID 2283490). Put shortly:
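Differentiated HepaRG cells in serum-free induction medium exposed 48 hours, duplicate, to 8 half-log concentrations up to 100 uM in 0.5% DMSO. EGR1 mRNA measured by TaqMan qRT-PCR, normalized to ACTB, GAPDH, POLR2A; bidirectional fit versus DMSO.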

Read-out in test [2]: Ezrin (EZR), EZR (gene 7430)
The test can be described thus: LTEA_HepaRG_EZR: Life Technologies and Expression Analysis (LTEA) Assay for Ezrin (EZR) using HepaRG (AID 2283491). Put shortly: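 EZR transcript levels came from Fluidigm qRT-PCR and were normalized to three housekeeping genes after 48 h chemical exposure of HepaRG cells. Dosing used an 8-point half-log series with a 100 uM top concentration in 0.5% DMSO, tested in duplicate; both directions were fitted versus vehicle.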

Read-out in test [3]: Cytochrome P450 3A7 (Homo sapiens) (UniProt P24462)
Put plainly: LTEA_HepaRG_CYP3A7: Life Technologies and Expression Analysis (LTEA) Assay for CYP3A7 using HepaRG (AID 2283492). Put shortly:
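CYP3A7 transcript levels were read by TaqMan qRT-PCR on Fluidigm arrays after 48 h chemical exposure of human HepaRG cells, with housekeeping-gene normalisation. Eight half-log concentrations up to 100 uM in 0.5% DMSO were tested in duplicate.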

Read-out in another test: CYP3A5 (gene 1577)
Put plainly: LTEA_HepaRG_CYP3A5: Life Technologies and Expression Analysis (LTEA) Assay for CYP3A5 using HepaRG (AID 2283493). Put shortly: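 mRNA induction or loss of CYP3A5 assessed in HepaRG after 48 h dosing, 100 uM top concentration, duplicate wells; TaqMan qRT-PCR with ACTB, GAPDH, POLR2A normalization; 0.5% DMSO as negative control.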

Read-out in test [4]: Fatty Acid-Binding Protein 1 (FABP1), FABP1 (gene 2168)
Put plainly: LTEA_HepaRG_FABP1: Life Technologies and Expression Analysis (LTEA) Assay for Fatty Acid-Binding Protein 1 (FABP1) using HepaRG (AID 2283494). The method, boiled down:
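Differentiated human HepaRG cells exposed 48 h in serum-free induction medium to eight half-log concentrations up to 100 uM (0.5% DMSO), duplicate. FABP1 mRNA by qRT-PCR, normalised to ACTB, GAPDH, POLR2A; bidirectional fitting against DMSO.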

Read-out in test [5]: Cytochrome P450 4A22 (Homo sapiens) (UniProt Q5TCH4)
The test can be described thus: LTEA_HepaRG_CYP4A22: Life Technologies and Expression Analysis (LTEA) Assay for Cytochrome P450 4A22 (CYP4A22) using HepaRG (AID 2283495). The method, boiled down: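 HepaRG, 48 h post-plating -> serum-free induction medium; dosed 48 h, duplicate, 8 conc. (100 uM top, half-log), 0.5% DMSO. Readout: CYP4A22 mRNA by qRT-PCR, ACTB/GAPDH/POLR2A normalization; gain/loss fit relative to DMSO.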

Read-out in test [6]: Cytochrome P450 7A1 (Homo sapiens) (UniProt P22680)
The test can be described thus: LTEA_HepaRG_CYP7A1: Life Technologies and Expression Analysis (LTEA) Assay for Cytochrome P450 7A1 (CYP7A1) using HepaRG (AID 2283496). The method, boiled down: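 Gene expression endpoint in human HepaRG liver cells treated for 48 h with test chemicals (up to 100 uM, 0.5% DMSO). Values come from bidirectional concentration-response fitting versus DMSO.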

Read-out in test [7]: Glutathione S-Transferase (GSTA2), GSTA2 (gene 2939)
Put plainly: LTEA_HepaRG_GSTA2: Life Technologies and Expression Analysis (LTEA) Assay for Glutathione S-Transferase (GSTA2) using HepaRG (AID 2283497). Put shortly: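 Differentiated human HepaRG cells were exposed in duplicate for 48 h in serum-free induction medium, 8 points from 100 uM top in half-log steps, 0.5% DMSO. GSTA2 mRNA was measured by TaqMan qRT-PCR, normalized to ACTB, GAPDH and POLR2A; bidirectional fit versus DMSO.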

Read-out in test [8]: Glutamate-cysteine ligase catalytic (GCLC), GCLC (gene 2729)
The test can be described thus: LTEA_HepaRG_GCLC: Life Technologies and Expression Analysis (LTEA) Assay for Glutamate-cysteine ligase catalytic (GCLC) using HepaRG (AID 2283498). Put shortly:
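Differentiated HepaRG cells exposed 48 h in serum-free induction medium, eight-point half-log series topping at 100 uM in 0.5% DMSO, duplicates. GCLC mRNA by qRT-PCR normalized to ACTB, GAPDH and POLR2A, fitted bidirectionally versus DMSO.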

Read-out in test [9]: growth arrest and DNA damage 45 (GADD45G), GADD45G (gene 10912)
Put plainly: LTEA_HepaRG_GADD45G: Life Technologies and Expression Analysis (LTEA) Assay for growth arrest and DNA damage 45 (GADD45G) using HepaRG (AID 2283499). The method, boiled down:
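HepaRG, 48 h exposure, top 100 uM, half-log 8-point series, 0.5% DMSO vehicle, duplicates. Readout: GADD45G transcript by qRT-PCR (Fluidigm array), housekeeping-normalised (ACTB/GAPDH/POLR2A). Bidirectional curve fit vs DMSO baseline.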

Read-out in test [10]: Glutamate-cysteine ligase regulatory (GCLM), GCLM (gene 2730)
The test can be described thus: LTEA_HepaRG_GCLM: Life Technologies and Expression Analysis (LTEA) Assay for Glutamate-cysteine ligase regulatory (GCLM) using HepaRG (AID 2283500). The method, boiled down: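 Human liver HepaRG cultures receive test chemicals for 48 hours at up to 100 uM in 0.5% DMSO. GCLM expression is measured by qRT-PCR and analysed for increases or decreases against vehicle.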

Read-out in test [11]: Heat shock 70 kDa protein 1 (HSPA1A), gene 3303
The test can be described thus: LTEA_HepaRG_HSPA1A: Life Technologies and Expression Analysis (LTEA) Assay for Heat shock 70 kDa protein 1 (HSPA1A) using HepaRG (AID 2283502). The method, boiled down:
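HSPA1A induction in human HepaRG liver cells is measured after 48 h of chemical treatment (100 uM maximum, 0.5% DMSO vehicle). Expression comes from qRT-PCR normalized to endogenous controls.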

Read-out in test [12]: Hypoxia-inducible factor 1-alpha (Homo sapiens) (UniProt Q16665)
The test can be described thus: LTEA_HepaRG_HIF1A: Life Technologies and Expression Analysis (LTEA) Assay for Hypoxia-inducible factor 1 (HIF1A) Trancription factor using HepaRG (AID 2283503). The method, boiled down:
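HepaRG, 48 h exposure, 8-pt half-log series from 100 uM, 0.5% DMSO vehicle, duplicates. Readout: HIF1A transcript by qRT-PCR (Fluidigm array), housekeeping-normalised. Bidirectional curve fit vs DMSO baseline.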

Read-out in another test: HGF (gene 3082)
The test can be described thus: LTEA_HepaRG_HGF: Life Technologies and Expression Analysis (LTEA) Assay for Hepatocyte Growth Facto (HGF) using HepaRG (AID 2283505). The method, boiled down:
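HepaRG, 48 h dosing, 8-pt half-log series from 100 uM in 0.5% DMSO, duplicates. Readout: TaqMan qRT-PCR of HGF mRNA, housekeeping-normalized; bidirectional curve fit vs DMSO baseline.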

Read-out in test [13]: Insulin Like Growth Factor 1 (IGF1), IGF1 (gene 3479)
Put plainly: LTEA_HepaRG_IGF1: Life Technologies and Expression Analysis (LTEA) Assay for Insulin Like Growth Factor 1 (IGF1) using HepaRG (AID 2283506). The method, boiled down:
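Using human HepaRG liver cells, IGF1 transcript induction or suppression is measured 48 h after dosing across eight concentrations capped at 100 uM. Values derive from bidirectional concentration-response fitting with DMSO as baseline.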

Read-out in test [14]: Intercellular Adhesion Molecule 1 (ICAM1), ICAM1 (gene 3383)
The test can be described thus: LTEA_HepaRG_ICAM1: Life Technologies and Expression Analysis (LTEA) Assay for Intercellular Adhesion Molecule 1 (ICAM1) using HepaRG (AID 2283507). Put shortly:
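HepaRG, 48 h exposure, 8-pt half-log series from 100 uM, 0.5% DMSO vehicle, duplicates. Readout: TaqMan qRT-PCR mRNA, housekeeping-normalized (ACTB/GAPDH/POLR2A). Bidirectional curve fit vs DMSO baseline.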

Read-out in test [15]: Insulin-like growth factor-binding protein 1 (IGFBP1), IGFBP1 (gene 3484)
Put plainly: LTEA_HepaRG_IGFBP1: Life Technologies and Expression Analysis (LTEA) Assay for Insulin-like growth factor-binding protein 1 (IGFBP1) using HepaRG (AID 2283508). The method, boiled down: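 qRT-PCR mRNA read-out (TaqMan, Fluidigm array), normalised to three housekeeping genes; HepaRG cells, 48 h exposure, 8-pt half-log series from 100 uM, 0.5% DMSO vehicle; bidirectional curve fit vs DMSO baseline.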

Read-out in test [16]: Interleukin 6 (IL6), IL6 (gene 3569)
The test can be described thus: LTEA_HepaRG_IL6: Life Technologies and Expression Analysis (LTEA) Assay for Interleukin 6 (IL6) using HepaRG (AID 2283509). Put shortly: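 HepaRG cells exposed in duplicate for 48 h to eight half-log concentrations, top 100 uM, in 0.5% DMSO serum-free induction medium. mRNA measured by qRT-PCR, normalized to ACTB, GAPDH and POLR2A. Bidirectional fit versus DMSO.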

Read-out in test [17]: Glutathione S-transferase M3 (GSTM3), GSTM3 (gene 2947)
Put plainly: LTEA_HepaRG_GSTM3: Life Technologies and Expression Analysis (LTEA) Assay for Glutathione S-transferase M3 (GSTM3) using HepaRG (AID 2283501). The method, boiled down: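 qRT-PCR read-out of GSTM3 transcript, normalized to three housekeeping genes, from human HepaRG cells after 48 h chemical exposure. Eight-point half-log series, top 100 uM, 0.5% DMSO vehicle; gain or loss fitted relative to DMSO baseline.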

Read-out in test [18]: 3-Hydroxy-3-Methylglutaryl-CoA Synthase 2 (HMGCS2), HMGCS2 (gene 3158)
The test can be described thus: LTEA_HepaRG_HMGCS2: Life Technologies and Expression Analysis (LTEA) Assay for 3-Hydroxy-3-Methylglutaryl-CoA Synthase 2 (HMGCS2) using HepaRG (AID 2283504). The method, boiled down:
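qRT-PCR read-out of HMGCS2 transcript, normalised to three housekeeping genes, in HepaRG cells after 48 h chemical exposure. Eight-point curves from 100 uM, half-log dilutions, 0.5% DMSO vehicle; gain or loss fitted relative to DMSO baseline.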

The structures appear in SMILES notation. Activity calls are given as the source filed them. Rule for the calls: active = hit-call score of the fitted dose curve at least 0.9, where 1 is the maximum; inactive = score below 0.9.

Chain of Hypoxia-inducible factor 1-alpha (Homo sapiens) (Q16665 whole entry, looked up): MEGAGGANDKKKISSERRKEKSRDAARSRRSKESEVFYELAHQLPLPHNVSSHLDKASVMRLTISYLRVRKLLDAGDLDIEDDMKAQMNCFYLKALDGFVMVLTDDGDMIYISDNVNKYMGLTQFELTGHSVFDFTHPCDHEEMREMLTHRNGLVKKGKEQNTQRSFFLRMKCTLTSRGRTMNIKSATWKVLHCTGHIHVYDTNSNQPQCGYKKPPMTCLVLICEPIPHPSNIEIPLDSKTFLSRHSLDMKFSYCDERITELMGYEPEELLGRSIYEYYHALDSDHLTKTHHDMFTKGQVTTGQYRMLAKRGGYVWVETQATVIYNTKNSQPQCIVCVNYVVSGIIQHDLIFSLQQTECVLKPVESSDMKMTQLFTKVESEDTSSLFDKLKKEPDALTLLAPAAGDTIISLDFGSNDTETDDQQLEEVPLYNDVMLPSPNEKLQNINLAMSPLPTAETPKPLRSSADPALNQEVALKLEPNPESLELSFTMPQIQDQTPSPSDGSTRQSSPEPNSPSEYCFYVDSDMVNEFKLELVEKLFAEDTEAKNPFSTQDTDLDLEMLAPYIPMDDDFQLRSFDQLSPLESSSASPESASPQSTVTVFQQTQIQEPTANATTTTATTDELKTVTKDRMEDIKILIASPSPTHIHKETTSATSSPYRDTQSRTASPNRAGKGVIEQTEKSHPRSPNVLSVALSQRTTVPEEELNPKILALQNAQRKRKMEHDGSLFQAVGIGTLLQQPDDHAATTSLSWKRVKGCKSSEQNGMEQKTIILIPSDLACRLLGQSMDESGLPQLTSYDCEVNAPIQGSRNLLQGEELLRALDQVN
Chain of Cytochrome P450 3A7 (Homo sapiens) (P24462 whole entry, looked up): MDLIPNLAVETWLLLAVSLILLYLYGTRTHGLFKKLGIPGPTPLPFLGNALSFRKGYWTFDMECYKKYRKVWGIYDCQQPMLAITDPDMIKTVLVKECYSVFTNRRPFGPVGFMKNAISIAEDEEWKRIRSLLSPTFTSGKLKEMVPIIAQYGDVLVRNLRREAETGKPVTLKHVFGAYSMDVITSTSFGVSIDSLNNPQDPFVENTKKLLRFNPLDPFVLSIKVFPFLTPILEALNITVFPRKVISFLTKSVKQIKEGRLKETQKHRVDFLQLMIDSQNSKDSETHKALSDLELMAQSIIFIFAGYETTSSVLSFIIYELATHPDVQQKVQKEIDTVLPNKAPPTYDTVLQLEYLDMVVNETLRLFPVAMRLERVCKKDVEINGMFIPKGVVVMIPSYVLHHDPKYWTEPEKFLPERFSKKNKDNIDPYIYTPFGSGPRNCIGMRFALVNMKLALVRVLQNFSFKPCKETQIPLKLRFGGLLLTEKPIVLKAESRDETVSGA

As to `CCOCCOCCO`, the molecule was called inactive (in test [1]; in test [2]; in [3]; in the test with CYP3A5 (gene 1577); in test [4]; in test [5]). For the same molecule, the outcome in test [6], in test [7], in [8], in test [9], in test [10] and in test [11] was inactive. The molecule was classed as inactive (in test [12]; in the test with HGF (gene 3082); in [13]; in test [14]; in [15]; in test [16]).

Broadly, the AC50 is the midpoint of the concentration-response curve, whichever way the signal moves. Consider `Cc1cc(Cc2ccc(N)c(C)c2)ccc1N`, for which the call (in [1]; in [2]; with CYP3A5 (gene 1577); in [4]; in test [5]; in test [7]) was inactive. Further, the molecule was classed as inactive in [8], in test [9], in test [10], in [17], in [11] and in test [12]. The molecule was called inactive (in test [18]; with HGF (gene 3082); in [14]; in test [15]; in test [16]). Also, the AC50 was 10.8 µM (active) in [3] and 5.09 µM (active) in test [6].

As to `O=C(NS(=O)(=O)/C=C/c1cccs1)c1ccc(F)cc1Br`, the molecule was called inactive (in [1]; in test [2]; with CYP3A5 (gene 1577); in test [5]; in test [7]; in [8]). Further, the molecule was called inactive (in test [9]; in test [10]; in test [11]; in [12]; with HGF (gene 3082); in [14]). Moreover, the call in test [15] and in [16] was inactive. The AC50 in test [3] is 5.96 µM (active); in [4], 26.6 µM (active); in [6], 27.9 µM (active); in [18] it was 71 µM (active); in test [13], 31.1 µM (active).

On to `CC(=O)O[C@]1(C(C)=O)CC[C@H]2[C@@H]3C=C(Cl)C4=CC(=O)[C@@H]5C[C@@H]5[C@]4(C)[C@H]3CC[C@@]21C`, for which the outcome in test [1], in [2], in test [3], in test [5], in test [8] and in [10] was inactive. Besides, the molecule was classed as inactive (with HGF (gene 3082); in test [14]; in [16]). Also, the AC50 with CYP3A5 (gene 1577) is 50 µM (active); in test [4], 21.7 µM (active); in test [6], 59 µM (active); in test [7], 15.8 µM (active); in [9] it was 50 µM (active); in [11] it was 83.4 µM (active). The half-maximal activity concentration (AC50) in [13] and in test [15] was 50 µM (active) in each case.
